PMC7862700, “An all-to-all approach to the identification of sequence-specific readers for epigenetic DNA modifications on cytosine”

Legend:
Assay in all cases: DAPPL (digital affinity profiling via proximity ligation, sequencing); 10 mM Tris-HCl pH 7.5, 50 mM NaCl, 1 mM DTT, 4% glycerol, room temperature, 30 min; GST-TFs on glutathione beads, 16-mer random dsDNA library, 0.1% formaldehyde crosslink after washing; high values mean tight binding
FLI1 = molecular target: T1, FLI1 (Homo sapiens, UniProt Q01543 1-452); settings: protein: recombinant; tags: N-terminal GST; dsDNA, one strand shown
T1 sequence: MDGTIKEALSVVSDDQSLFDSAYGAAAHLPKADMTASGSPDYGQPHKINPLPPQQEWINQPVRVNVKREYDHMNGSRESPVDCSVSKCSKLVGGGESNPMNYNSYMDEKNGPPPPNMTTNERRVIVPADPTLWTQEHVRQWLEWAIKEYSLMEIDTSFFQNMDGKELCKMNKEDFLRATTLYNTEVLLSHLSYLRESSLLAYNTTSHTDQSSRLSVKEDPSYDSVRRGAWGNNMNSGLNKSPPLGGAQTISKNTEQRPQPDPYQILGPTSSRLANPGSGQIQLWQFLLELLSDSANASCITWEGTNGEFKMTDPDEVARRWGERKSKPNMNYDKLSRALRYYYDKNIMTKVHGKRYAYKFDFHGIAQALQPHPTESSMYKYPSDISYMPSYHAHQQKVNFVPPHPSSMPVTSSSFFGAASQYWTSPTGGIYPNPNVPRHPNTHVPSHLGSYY
Summary of the method: (§1)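 Human transcription factors carrying a GST fusion were produced in yeast, bound to glutathione beads, tagged with DNA barcodes and pooled together with a tag-only sample. Each pool was held with 200 nmole of a random double-stranded 16-mer DNA library in Tris/NaCl/DTT/glycerol buffer for 30 min at room temperature, then washed, crosslinked in 0.1% formaldehyde, proximity-ligated with BsaI/T4 ligase (1 h, 37 °C), PCR-amplified and sequenced on an Illumina NextSeq500. Binding signal is the read frequency of each hexamer for a given factor divided by its frequency in the tag-only sample.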

ELK1 = molecular target: T2, ELK1 (Homo sapiens, UniProt P19419 1-428); settings: protein: recombinant; tags: N-terminal GST; dsDNA, one strand shown
T2 sequence: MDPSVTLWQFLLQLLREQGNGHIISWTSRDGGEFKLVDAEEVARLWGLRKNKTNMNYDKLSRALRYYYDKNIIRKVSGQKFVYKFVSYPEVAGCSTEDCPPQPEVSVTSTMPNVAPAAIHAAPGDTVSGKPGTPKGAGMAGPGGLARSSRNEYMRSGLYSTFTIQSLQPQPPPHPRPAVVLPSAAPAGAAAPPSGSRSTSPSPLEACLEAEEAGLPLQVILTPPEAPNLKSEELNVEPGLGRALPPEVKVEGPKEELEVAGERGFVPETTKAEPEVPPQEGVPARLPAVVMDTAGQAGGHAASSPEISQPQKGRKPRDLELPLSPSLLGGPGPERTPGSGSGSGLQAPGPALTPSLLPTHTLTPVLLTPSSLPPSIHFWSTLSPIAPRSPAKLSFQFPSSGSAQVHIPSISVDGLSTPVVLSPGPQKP
Summary of the method: as §1

GABPA = molecular target: T3, GABPA (Homo sapiens, UniProt Q06546 1-454); settings: protein: recombinant; tags: N-terminal GST; dsDNA, one strand shown
T3 sequence: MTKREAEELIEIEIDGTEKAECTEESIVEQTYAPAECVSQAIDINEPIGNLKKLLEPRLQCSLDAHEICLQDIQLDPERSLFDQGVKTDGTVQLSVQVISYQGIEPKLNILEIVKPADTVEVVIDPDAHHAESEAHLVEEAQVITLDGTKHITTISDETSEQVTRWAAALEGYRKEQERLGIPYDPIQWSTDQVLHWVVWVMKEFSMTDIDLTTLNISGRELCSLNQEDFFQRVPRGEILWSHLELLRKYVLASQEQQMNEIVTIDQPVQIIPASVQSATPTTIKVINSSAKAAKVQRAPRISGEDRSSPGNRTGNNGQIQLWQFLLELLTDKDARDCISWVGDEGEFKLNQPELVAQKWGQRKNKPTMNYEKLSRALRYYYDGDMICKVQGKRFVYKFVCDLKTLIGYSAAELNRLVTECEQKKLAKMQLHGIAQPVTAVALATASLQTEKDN
Summary of the method: as §1

ERG = molecular target: T4, ERG (Homo sapiens, UniProt P11308 1-479); settings: protein: recombinant; tags: N-terminal GST; dsDNA, one strand shown
T4 sequence: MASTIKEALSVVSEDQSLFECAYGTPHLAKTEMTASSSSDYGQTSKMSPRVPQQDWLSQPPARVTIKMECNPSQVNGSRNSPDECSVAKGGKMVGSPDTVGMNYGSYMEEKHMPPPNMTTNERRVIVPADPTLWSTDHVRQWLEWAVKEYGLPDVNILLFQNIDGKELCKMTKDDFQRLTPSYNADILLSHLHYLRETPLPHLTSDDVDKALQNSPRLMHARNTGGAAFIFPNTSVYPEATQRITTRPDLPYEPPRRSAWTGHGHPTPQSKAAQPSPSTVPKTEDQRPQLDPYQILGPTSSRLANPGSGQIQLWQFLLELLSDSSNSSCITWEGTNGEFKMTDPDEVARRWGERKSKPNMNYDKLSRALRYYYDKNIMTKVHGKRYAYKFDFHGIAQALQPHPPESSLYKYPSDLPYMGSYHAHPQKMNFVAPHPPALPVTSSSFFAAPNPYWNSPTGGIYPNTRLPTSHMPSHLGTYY
Summary of the method: as §1

ELF1 = ELF1 (Homo sapiens, UniProt P32519 1-619); settings: protein: recombinant; tags: N-terminal GST; dsDNA, one strand shown
Summary of the method: as §1

EHF = molecular target: T5, EHF (Homo sapiens, UniProt Q9NZC4 1-300); settings: protein: recombinant; tags: N-terminal GST; dsDNA, one strand shown
T5 sequence: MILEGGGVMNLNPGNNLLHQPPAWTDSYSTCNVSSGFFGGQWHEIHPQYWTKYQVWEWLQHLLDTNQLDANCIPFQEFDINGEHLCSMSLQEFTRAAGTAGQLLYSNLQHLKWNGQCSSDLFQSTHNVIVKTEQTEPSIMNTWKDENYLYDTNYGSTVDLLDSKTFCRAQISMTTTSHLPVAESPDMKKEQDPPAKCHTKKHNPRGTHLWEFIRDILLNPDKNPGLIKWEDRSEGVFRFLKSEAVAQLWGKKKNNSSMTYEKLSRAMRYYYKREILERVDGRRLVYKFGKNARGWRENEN
Summary of the method: as §1

SPI1 = SPI1 (Homo sapiens, UniProt P17947 1-270); settings: protein: recombinant; tags: N-terminal GST; dsDNA, one strand shown
Summary of the method: as §1

SPIB = SPIB (Homo sapiens, UniProt Q01892 1-262); settings: protein: recombinant; tags: N-terminal GST; dsDNA, one strand shown
Summary of the method: as §1

ELK3 = molecular target: T6, ELK3 (Homo sapiens, UniProt P41970 1-407); settings: protein: recombinant; tags: N-terminal GST; dsDNA, one strand shown
T6 sequence: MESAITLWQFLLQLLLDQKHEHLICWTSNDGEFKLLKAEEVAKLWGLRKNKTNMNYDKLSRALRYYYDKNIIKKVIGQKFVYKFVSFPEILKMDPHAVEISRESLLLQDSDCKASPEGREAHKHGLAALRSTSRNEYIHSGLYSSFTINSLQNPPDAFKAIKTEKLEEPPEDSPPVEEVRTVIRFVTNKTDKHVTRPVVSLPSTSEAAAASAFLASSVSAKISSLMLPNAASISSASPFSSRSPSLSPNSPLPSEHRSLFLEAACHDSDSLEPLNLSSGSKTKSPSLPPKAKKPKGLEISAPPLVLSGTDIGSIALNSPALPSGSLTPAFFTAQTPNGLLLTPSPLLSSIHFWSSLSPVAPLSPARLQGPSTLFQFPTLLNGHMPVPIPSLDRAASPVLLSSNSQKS
Summary of the method: as §1

FEV = molecular target: T7, FEV (Homo sapiens, UniProt Q99581 1-238); settings: protein: recombinant; tags: N-terminal GST; dsDNA, one strand shown
T7 sequence: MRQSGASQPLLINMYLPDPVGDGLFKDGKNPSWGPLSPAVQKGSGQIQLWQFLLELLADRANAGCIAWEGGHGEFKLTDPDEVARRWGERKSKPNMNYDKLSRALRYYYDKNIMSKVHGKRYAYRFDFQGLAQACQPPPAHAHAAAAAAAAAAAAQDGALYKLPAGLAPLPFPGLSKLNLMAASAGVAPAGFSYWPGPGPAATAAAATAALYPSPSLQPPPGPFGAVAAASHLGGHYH
Summary of the method: as §1

ETV5 = ETV5 (Homo sapiens, UniProt P41161 1-510); settings: protein: recombinant; tags: N-terminal GST; dsDNA, one strand shown
Summary of the method: as §1

HSF1 = HSF1 (Homo sapiens, UniProt Q00613 1-529); settings: protein: recombinant; tags: N-terminal GST; chain copies: 3; dsDNA, one strand shown
Summary of the method: as §1

SPIC = molecular target: T8, SPIC (Homo sapiens, UniProt Q8N5J4 1-248); settings: protein: recombinant; tags: N-terminal GST; dsDNA, one strand shown
T8 sequence: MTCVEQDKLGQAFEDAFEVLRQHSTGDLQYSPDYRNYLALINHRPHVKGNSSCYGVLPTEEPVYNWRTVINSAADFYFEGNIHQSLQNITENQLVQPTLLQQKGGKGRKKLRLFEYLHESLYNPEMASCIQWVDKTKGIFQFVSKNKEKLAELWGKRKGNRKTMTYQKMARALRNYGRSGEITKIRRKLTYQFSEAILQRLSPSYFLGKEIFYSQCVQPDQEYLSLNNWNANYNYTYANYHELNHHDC
Summary of the method: as §1

ELF4 = ELF4 (Homo sapiens, UniProt Q99607 1-663); settings: protein: recombinant; tags: N-terminal GST; dsDNA, one strand shown
Summary of the method: as §1

ELK4 = molecular target: T9, ELK4 (Homo sapiens, UniProt P28324-2 1-405); settings: protein: recombinant; tags: N-terminal GST; dsDNA, one strand shown
T9 sequence: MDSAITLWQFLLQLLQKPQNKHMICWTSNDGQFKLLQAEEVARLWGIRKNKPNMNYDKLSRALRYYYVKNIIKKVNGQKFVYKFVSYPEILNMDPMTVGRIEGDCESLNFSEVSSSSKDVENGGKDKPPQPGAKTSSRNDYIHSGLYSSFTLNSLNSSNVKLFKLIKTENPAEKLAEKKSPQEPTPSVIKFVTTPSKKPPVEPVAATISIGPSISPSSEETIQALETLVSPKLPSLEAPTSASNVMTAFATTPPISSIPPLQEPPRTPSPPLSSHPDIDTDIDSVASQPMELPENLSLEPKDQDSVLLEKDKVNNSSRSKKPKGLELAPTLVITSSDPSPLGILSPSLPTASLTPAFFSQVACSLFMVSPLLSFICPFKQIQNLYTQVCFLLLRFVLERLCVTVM
Summary of the method: as §1

ETV2 = molecular target: T10, ETV2 (Homo sapiens, UniProt O00321 1-342); settings: protein: recombinant; tags: N-terminal GST; dsDNA, one strand shown
T10 sequence: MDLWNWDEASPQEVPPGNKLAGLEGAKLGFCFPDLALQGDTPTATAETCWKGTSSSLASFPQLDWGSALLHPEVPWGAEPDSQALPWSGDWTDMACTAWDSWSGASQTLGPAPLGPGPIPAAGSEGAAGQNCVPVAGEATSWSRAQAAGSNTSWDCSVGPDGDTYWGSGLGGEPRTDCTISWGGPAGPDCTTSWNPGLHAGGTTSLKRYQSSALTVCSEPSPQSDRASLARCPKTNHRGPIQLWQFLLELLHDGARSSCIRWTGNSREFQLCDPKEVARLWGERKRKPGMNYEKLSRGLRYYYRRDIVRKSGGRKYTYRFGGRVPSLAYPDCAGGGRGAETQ
Summary of the method: as §1

ELF3 = molecular target: T11, ELF3 (Homo sapiens, UniProt P78545 1-371); settings: protein: recombinant; tags: N-terminal GST; dsDNA, one strand shown
T11 sequence: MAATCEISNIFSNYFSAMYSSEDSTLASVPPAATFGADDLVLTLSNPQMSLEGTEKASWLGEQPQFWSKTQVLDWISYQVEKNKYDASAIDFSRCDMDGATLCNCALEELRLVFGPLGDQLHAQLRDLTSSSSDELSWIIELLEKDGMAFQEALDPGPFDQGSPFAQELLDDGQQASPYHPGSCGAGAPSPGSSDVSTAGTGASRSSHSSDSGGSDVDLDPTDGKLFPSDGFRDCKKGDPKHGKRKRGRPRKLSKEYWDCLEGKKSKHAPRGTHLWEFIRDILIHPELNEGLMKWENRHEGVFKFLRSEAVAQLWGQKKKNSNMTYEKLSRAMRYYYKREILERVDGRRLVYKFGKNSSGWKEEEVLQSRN
Summary of the method: as §1

CRX = CRX (Homo sapiens, UniProt O43186 1-299); settings: protein: recombinant; tags: N-terminal GST; dsDNA, one strand shown
Summary of the method: as §1

ETV1 = ETV1 (Homo sapiens, UniProt P50549 1-477); settings: protein: recombinant; tags: N-terminal GST; dsDNA, one strand shown
Summary of the method: as §1

ELF1, sequence (P32519 whole entry): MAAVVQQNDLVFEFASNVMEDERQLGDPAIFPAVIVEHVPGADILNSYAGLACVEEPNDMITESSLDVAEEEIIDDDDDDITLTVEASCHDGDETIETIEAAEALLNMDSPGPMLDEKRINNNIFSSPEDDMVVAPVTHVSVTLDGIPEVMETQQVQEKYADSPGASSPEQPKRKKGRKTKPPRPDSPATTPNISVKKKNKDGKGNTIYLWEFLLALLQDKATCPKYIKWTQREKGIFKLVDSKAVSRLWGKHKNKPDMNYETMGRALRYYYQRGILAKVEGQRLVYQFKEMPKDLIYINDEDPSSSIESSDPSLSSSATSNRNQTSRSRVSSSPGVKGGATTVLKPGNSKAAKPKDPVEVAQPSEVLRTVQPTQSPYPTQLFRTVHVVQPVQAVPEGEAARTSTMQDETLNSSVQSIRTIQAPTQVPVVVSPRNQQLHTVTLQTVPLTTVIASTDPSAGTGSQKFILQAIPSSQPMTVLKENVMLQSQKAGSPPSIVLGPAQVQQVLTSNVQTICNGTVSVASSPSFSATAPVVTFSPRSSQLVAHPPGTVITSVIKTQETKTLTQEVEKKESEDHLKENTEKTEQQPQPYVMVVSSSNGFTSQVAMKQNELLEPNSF
CRX, sequence (O43186 whole entry): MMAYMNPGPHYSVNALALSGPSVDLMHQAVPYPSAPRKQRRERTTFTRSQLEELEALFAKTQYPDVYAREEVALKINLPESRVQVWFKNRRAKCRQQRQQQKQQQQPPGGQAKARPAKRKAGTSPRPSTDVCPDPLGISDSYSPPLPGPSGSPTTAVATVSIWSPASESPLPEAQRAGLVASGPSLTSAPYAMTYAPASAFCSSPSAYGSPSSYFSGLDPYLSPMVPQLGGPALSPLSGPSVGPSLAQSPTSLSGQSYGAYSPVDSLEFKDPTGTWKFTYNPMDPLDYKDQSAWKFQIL
ELF4, sequence (Q99607 whole entry): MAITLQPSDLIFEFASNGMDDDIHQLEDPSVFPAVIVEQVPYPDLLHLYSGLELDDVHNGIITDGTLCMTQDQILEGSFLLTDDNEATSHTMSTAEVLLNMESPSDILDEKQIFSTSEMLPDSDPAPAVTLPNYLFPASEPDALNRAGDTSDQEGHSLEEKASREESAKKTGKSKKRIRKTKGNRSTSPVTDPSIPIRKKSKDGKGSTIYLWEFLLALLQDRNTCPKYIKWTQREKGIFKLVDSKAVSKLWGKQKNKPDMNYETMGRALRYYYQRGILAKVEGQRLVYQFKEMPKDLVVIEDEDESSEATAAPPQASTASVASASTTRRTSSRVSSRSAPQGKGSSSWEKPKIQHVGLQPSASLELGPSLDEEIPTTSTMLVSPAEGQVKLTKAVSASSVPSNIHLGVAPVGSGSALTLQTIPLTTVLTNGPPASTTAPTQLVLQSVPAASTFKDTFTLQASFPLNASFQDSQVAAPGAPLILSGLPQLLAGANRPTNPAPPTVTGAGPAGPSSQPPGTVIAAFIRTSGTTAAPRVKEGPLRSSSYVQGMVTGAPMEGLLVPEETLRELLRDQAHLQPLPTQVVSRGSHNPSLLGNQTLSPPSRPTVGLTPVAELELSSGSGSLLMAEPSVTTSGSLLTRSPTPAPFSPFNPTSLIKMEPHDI
HSF1, sequence (Q00613 whole entry): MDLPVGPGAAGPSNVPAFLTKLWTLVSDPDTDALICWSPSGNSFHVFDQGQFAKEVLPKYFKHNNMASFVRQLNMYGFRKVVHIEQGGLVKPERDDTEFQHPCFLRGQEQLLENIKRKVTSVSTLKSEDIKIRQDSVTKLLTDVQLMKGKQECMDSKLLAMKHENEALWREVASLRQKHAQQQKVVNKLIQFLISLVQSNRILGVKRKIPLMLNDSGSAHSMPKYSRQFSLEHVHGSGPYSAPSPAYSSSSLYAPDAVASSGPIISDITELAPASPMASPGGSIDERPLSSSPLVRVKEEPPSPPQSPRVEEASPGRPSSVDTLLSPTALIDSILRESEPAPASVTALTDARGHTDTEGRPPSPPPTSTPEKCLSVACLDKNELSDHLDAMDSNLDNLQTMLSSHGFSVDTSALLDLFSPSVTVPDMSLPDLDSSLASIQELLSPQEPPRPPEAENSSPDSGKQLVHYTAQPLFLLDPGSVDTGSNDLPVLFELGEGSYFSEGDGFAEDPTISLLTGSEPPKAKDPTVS
ETV5, sequence (P41161 whole entry): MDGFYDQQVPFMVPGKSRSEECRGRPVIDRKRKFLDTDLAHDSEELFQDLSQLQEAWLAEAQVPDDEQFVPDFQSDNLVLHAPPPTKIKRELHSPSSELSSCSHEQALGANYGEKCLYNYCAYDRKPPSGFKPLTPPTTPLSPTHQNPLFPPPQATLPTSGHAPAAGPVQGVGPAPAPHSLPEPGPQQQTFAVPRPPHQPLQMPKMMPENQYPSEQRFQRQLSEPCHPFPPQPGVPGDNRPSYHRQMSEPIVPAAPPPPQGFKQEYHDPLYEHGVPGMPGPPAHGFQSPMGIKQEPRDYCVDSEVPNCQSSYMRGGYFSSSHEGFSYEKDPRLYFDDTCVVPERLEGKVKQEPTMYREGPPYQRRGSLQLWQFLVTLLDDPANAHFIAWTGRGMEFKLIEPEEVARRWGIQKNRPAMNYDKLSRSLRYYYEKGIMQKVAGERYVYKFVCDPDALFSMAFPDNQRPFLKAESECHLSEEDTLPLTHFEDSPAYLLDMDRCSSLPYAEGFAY
ETV1, sequence (P50549 whole entry): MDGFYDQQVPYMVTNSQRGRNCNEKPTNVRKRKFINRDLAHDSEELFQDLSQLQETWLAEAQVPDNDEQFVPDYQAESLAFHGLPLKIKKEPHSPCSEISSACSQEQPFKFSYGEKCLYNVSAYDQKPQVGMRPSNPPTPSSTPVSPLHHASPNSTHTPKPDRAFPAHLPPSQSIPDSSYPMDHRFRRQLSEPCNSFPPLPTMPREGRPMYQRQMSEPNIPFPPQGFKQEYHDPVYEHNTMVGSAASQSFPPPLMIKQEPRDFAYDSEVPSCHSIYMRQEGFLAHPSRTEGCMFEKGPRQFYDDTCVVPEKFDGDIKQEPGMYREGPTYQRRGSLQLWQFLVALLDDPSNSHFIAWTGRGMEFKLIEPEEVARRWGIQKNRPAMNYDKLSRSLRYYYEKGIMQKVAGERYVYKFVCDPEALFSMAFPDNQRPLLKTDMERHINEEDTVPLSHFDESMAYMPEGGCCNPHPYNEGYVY
SPIB, sequence (Q01892 whole entry): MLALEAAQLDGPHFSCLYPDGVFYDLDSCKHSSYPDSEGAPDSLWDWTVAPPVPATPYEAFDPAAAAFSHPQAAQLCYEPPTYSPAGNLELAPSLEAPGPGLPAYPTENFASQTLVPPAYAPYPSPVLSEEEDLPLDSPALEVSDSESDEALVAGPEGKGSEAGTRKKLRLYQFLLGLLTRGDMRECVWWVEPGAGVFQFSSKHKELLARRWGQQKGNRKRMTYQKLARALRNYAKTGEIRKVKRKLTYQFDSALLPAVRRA

AATCTA
binding signal (FLI1): 1.07 fold enrichment (6-mer frequency, TF over GST control) | binding signal (ELK1): 1.06 fold enrichment (6-mer frequency, TF over GST control) | binding signal (GABPA): 1.05 fold enrichment (6-mer frequency, TF over GST control) | binding signal (ERG): 1.17 fold enrichment (6-mer frequency, TF over GST control) | binding signal (ELF1): 1.17 fold enrichment (6-mer frequency, TF over GST control) | binding signal (EHF): 1.17 fold enrichment (6-mer frequency, TF over GST control) | binding signal (SPI1): 1.12 fold enrichment (6-mer frequency, TF over GST control) | binding signal (SPIB): 1.17 fold enrichment (6-mer frequency, TF over GST control) | binding signal (ELK3): 1.12 fold enrichment (6-mer frequency, TF over GST control) | binding signal (FEV): 1.15 fold enrichment (6-mer frequency, TF over GST control) | binding signal (ETV5): 1.12 fold enrichment (6-mer frequency, TF over GST control) | binding signal (HSF1): 1.87 fold enrichment (6-mer frequency, TF over GST control) | binding signal (SPIC): 1.1 fold enrichment (6-mer frequency, TF over GST control) | binding signal (ELF4): 1.14 fold enrichment (6-mer frequency, TF over GST control) | binding signal (ELK4): 1.07 fold enrichment (6-mer frequency, TF over GST control) | binding signal (ETV2): 1.09 fold enrichment (6-mer frequency, TF over GST control) | binding signal (ELF3): 1.04 fold enrichment (6-mer frequency, TF over GST control) | binding signal (CRX): 1.92 fold enrichment (6-mer frequency, TF over GST control) | binding signal (ETV1): 1.21 fold enrichment (6-mer frequency, TF over GST control)
